# The whole screen tested about 69,000 compounds, of which about 1,000 (1.4%) showed an effect of 50% or more. The sample holds strong results, similar compounds and a random draw of the others, so the mix is not that of the screen.
# Test system: Leishmania donovani
# Test: Leishmania intramacrophage assay
# Assay type: functional, organism-based
# Parameters: scale not given: in the data most compounds retested in dose-response had high values
smiles,measurement,setting,value
CN(CC(=O)NC(Cc1ccsc1)c1cccnc1)Cc1cccnc1.Cl (stereo not drawn),Percent Effect,"30.3 µM, […]",2.46%
O=c1[nH]c2c(c(=O)n1C1CCCCC1)CCC2Nc1ccccc1Cl (stereo not drawn),Percent Effect,"30 µM, 30.03 µM",19.4%
CC(CNC(=O)c1cccc(-n2cccn2)n1)Cn1ccnc1 (stereo not drawn),Percent Effect,"30.3 µM, […]",11.75%
O=C(NC[C@H]1CC[C@H](c2ccnc3ncnn32)CC1)C1CC1,Percent Effect,"30.3 µM, […]",16.97%
O=C(NC[C@H]1CC[C@H](c2ccnc3ncnn32)CC1)c1ccccn1,Percent Effect,"30.3 µM, […]",56.14%
COCC(=O)NC[C@H]1CC[C@H](c2ccnc3ncnn32)CC1,Percent Effect,"30.3 µM, […]",23.66%
COc1ccc(OCc2noc(CN(C)C3CCS(=O)(=O)C3)n2)cc1 (stereo not drawn),Percent Effect,"30.3 µM, […]",17.47%
O=C(CC1=CCCCC1)Nc1ccc(CN2C(=O)CCC2=O)cc1,Percent Effect,"30.3 µM, […]",-19.22%
C[C@@H]1CN(C2CCN(c3ccccc3F)CC2)C[C@]1(C)O,Percent Effect,"30.3 µM, […]",31.62%
C[C@@H]1CN(C2CCN(c3ccccc3F)CC2)CC[C@]1(C)O,Percent Effect,"30.3 µM, […]",62.06%
CC(=O)N[C@@H]1CN(C2CCN(c3ccccc3F)CC2)C[C@H]1C(C)C,Percent Effect,"30.3 µM, […]",-2.556%
CCC(O)CN1CCN(C(=O)c2cccn2Cc2ccccc2)CC1 (stereo not drawn),Percent Effect,"30 µM, 30.03 µM",13.25%
Cn1cc(C(=O)N[C@H]2CN(Cc3nccs3)[C@@H]3CCCO[C@H]23)cn1.O=C(O)C(F)(F)F,Percent Effect,"30.3 µM, […]",15.38%
CC(NCc1ccncc1)c1cc2c(cc1Br)OCCO2 (stereo not drawn),Percent Effect,"30.3 µM, […]",16.23%
CC(NCc1ccccn1)c1cc2c(cc1Br)OCCO2 (stereo not drawn),Percent Effect,"30.3 µM, […]",16.93%
CC(NCc1cccc2c1OCCO2)c1cc2c(cc1Br)OCCO2 (stereo not drawn),Percent Effect,"30.3 µM, […]",73.82%
O=C(NCCNc1ncccn1)N1CCN(c2nccs2)CC1,Percent Effect,"30.3 µM, […]",13.95%
CS(=O)(=O)Cc1cc(F)ccc1NCc1nnsc1Cl,Percent Effect,"30.3 µM, […]",-4.772%
Cn1ccnc1CN1CCC2(COCCN(Cc3ccsc3)C2)C1 (stereo not drawn),Percent Effect,"30 µM, 30.03 µM",46.66%
Cn1ccnc1CN1CCC2(CC1)COCCN(S(C)(=O)=O)C2.O=C(O)C(F)(F)F,Percent Effect,"30.3 µM, […]",39.8%
Cn1ccnc1CN1CCC2(CC1)COCCN(c1ncccn1)C2,Percent Effect,"30.3 µM, […]",59.31%
NCC(=O)N1CCC2(CC1)CN(C(=O)Cc1ccc(Cl)cc1)CCO2,Percent Effect,"30.3 µM, […]",-4.476%
Cc1nccn1C1CCCN(C(=O)c2cccc(Cn3ccnc3)c2)C1 (stereo not drawn),Percent Effect,30 µM,43.46%
CCN(CCO)C[C@@H]1CN(C(=O)c2sc3ccccc3c2C)C[C@@H]1CO,Percent Effect,"30.3 µM, […]",-0.1561%
CN(CCC#N)C(=O)Cc1csc(-c2ncccn2)n1,Percent Effect,"30.3 µM, […]",54.73%
CN(CC1CC1)C(=O)Cc1csc(-c2ncccn2)n1,Percent Effect,"30.3 µM, […]",39.01%
COc1ccc(-c2nc(CC(=O)N(C)CCC#N)cs2)cc1OC,Percent Effect,"30.3 µM, […]",0.3942%
COCC1CCCCN1C(=O)c1cc(-c2cccc(OC)c2)n[nH]1 (stereo not drawn),Percent Effect,"30.3 µM, […]",-0.5575%
COCC(=O)NCCc1nc(N(C)C)ncc1-c1ccncc1,Percent Effect,"30.3 µM, […]",29.7%
Cn1cc(C(=O)N2CC[C@@H]3[C@@H]2CCN3Cc2ccccc2)cn1.O=C(O)C(F)(F)F,Percent Effect,"30.3 µM, […]",4.091%
Cn1cc(CN2CC[C@@H]3[C@@H]2CCN3C(=O)c2cccc(F)c2)cn1.O=C(O)C(F)(F)F,Percent Effect,"30.3 µM, […]",56.05%
Cn1cc(C(=O)N2CC[C@@H]3[C@@H]2CCN3Cc2cccc(F)c2)cn1.O=C(O)C(F)(F)F,Percent Effect,"30 µM, 30.03 µM",2.666%
Cc1oncc1C(=O)N1CC[C@H]2CO[C@H](CN3CCCC3)[C@H]2C1,Percent Effect,"30.3 µM, […]",5.899%
COc1c(CNC2CCSc3ccc(F)cc32)c(C)nn1C.Cl (stereo not drawn),Percent Effect,"30 µM, 30.03 µM",60.68%
COc1c(CNC2CCCOc3ccc(F)cc32)c(C)nn1C.Cl (stereo not drawn),Percent Effect,"30.3 µM, […]",19.28%
COc1c(CNC2CCc3cc(F)ccc32)c(C)nn1C.Cl (stereo not drawn),Percent Effect,"30 µM, 30.03 µM",46.26%
COc1c(CNC2CCc3c(F)cccc32)c(C)nn1C.Cl (stereo not drawn),Percent Effect,30 µM,34.02%
COc1c(CNC2CCOc3c(Cl)cccc32)c(C)nn1C.Cl (stereo not drawn),Percent Effect,"30.3 µM, […]",30.91%
COc1c(CNC2CCc3c(Cl)cccc32)c(C)nn1C.Cl (stereo not drawn),Percent Effect,"30 µM, 30.03 µM",56.04%
COc1ccc(F)c(CNC2CCCc3nc(N(C)C)ncc32)c1 (stereo not drawn),Percent Effect,"30.3 µM, […]",34.48%
O=C(c1ccccc1)N1CC2(CCNC2)OCc2ccccc21 (stereo not drawn),Percent Effect,"30.3 µM, […]",23.45%
O=C(c1ccc(Cl)cc1)N1CC2(CCNC2)OCc2ccccc21 (stereo not drawn),Percent Effect,"30.3 µM, […]",67.31%
O=C(C1CCCC1)N1CC2(CCNC2)OCc2ccccc21 (stereo not drawn),Percent Effect,"30.3 µM, […]",12.94%
Cc1noc(CSc2ccc(C(F)(F)F)cn2)n1,Percent Effect,"30.3 µM, […]",27.73%
CCCc1nc(C)c(C(=O)NCCn2ccnc2)s1,Percent Effect,"30.3 µM, […]",-7.791%
Cl.Cl.Clc1cccc(C[C@@H]2NCCC[C@@H]2Nc2ccccc2)c1,Percent Effect,"30.3 µM, […]",98.87%
CCOc1ccc(Cl)cc1C1CCCN1.Cl (stereo not drawn),Percent Effect,"30 µM, 30.03 µM",7.031%
Cl.O=C(OCC1CCCN1)c1cccc(NC(=O)c2ccco2)c1 (stereo not drawn),Percent Effect,"30.3 µM, […]",19.64%
Cl.Clc1cccc(N[C@H]2CCCN[C@H]2Cc2ccccc2)c1,Percent Effect,"30.3 µM, […]",98.49%
Cl.Cl.Clc1cccc(C[C@@H]2NCCC[C@@H]2Nc2cccc(Cl)c2)c1,Percent Effect,"30.3 µM, […]",98%
O=C(Cc1cccc(Cl)c1)N[C@@H]1CCNC[C@H]1O,Percent Effect,"30 µM, 30.03 µM",-4.847%
O=C1NCCCc2[nH]c(Cc3cccc(Cl)c3)nc21,Percent Effect,"30.3 µM, […]",16.75%
O=C(NCCc1cccc(Cl)c1)C1CCOCC1,Percent Effect,"30.3 µM, […]",-10.81%
O=C(C[S+]([O-])Cc1cccc(Cl)c1)NC1CCCC1 (stereo not drawn),Percent Effect,"30.3 µM, […]",13.89%
CCn1cc2c(n1)C(COC)CN(Cc1ccccn1)C2 (stereo not drawn),Percent Effect,"30 µM, 30.03 µM",-30.8%
O=C(c1csc(-c2ncccn2)n1)N1CCN(C2CCCC2)CC1,Percent Effect,"30.3 µM, […]",15.8%
COc1cc(N2C[C@@H]3COC[C@]3(COc3ccccn3)C2)ncn1.O=C(O)C(F)(F)F.O=C(O)C(F)(F)F,Percent Effect,"30.3 µM, […]",12.8%
N#Cc1ccc(OC[C@]23COC[C@H]2CN(c2ncccn2)C3)nc1,Percent Effect,"30.3 µM, […]",-11.64%
COc1cc(N2C[C@@H]3COC[C@]3(COc3ccc(C#N)cn3)C2)ncn1,Percent Effect,"30 µM, 30.03 µM",56.85%
Cc1csc(NC(=O)[C@@H]2C[C@H]3[C@H](CCN3S(C)(=O)=O)O2)n1,Percent Effect,"30.3 µM, […]",37.69%
Cn1ncc2c(NCCCOc3cccnc3)nc(C3CCCC3)nc21,Percent Effect,"30.3 µM, […]",7.938%
CCOCCNc1nc(C2CCCC2)nc2c1cnn2C,Percent Effect,"30 µM, 30.03 µM",33.9%
Cn1ncc2c(NCCOc3ccc(F)cc3)nc(C3CCCC3)nc21,Percent Effect,"30 µM, 30.03 µM",50.15%
CC[C@H]1CN(C(=O)C2CC2)CC[C@H]1CC(=O)NCCN1CCOCC1,Percent Effect,"30.3 µM, […]",-123.3%
CN(Cc1cc[nH]n1)C(=O)c1cccc(CCC(C)(C)O)c1,Percent Effect,"30 µM, 30.03 µM",14.32%
CN(Cc1n[nH]c2c1CCC2)C(=O)c1cccc(CCC(C)(C)O)c1,Percent Effect,"30.3 µM, […]",57.38%
CN(Cc1n[nH]c2c1CCCC2)C(=O)c1cccc(CCC(C)(C)O)c1,Percent Effect,"30.3 µM, […]",22.46%
N#Cc1ccc(CN2CCN(C(=O)c3cc(C4CC4)[nH]n3)CC2)cc1,Percent Effect,"30 µM, 30.03 µM",47.32%
CC(C)(C)CN(CCC#N)C(=O)c1cccc(CN2CCCC2)c1,Percent Effect,"30.3 µM, […]",15.51%
Cc1cccnc1C(=O)N1CCCC(c2[nH]ncc2S(C)(=O)=O)C1 (stereo not drawn),Percent Effect,"30 µM, 30.03 µM",-23.25%
CC(=O)N1CC[C@]2(O)CCN(Cc3nc(C)c[nH]3)C[C@@H]2C1,Percent Effect,"30.3 µM, […]",3.766%
O=C(O)C(F)(F)F.c1cnc(N2C[C@H]3CCN(CC4CC4)C[C@H]3C2)cn1,Percent Effect,"30.3 µM, […]",30.4%
O=C(O)C(F)(F)F.O=C(O)C(F)(F)F.c1cnc(N2C[C@H]3CCN(CCN4CCCC4)C[C@H]3C2)cn1,Percent Effect,"30.3 µM, […]",50.81%
O=C(C1CCCC1)N1C[C@@H]2CCN(c3cnccn3)C[C@@H]2C1.O=C(O)C(F)(F)F,Percent Effect,"30.3 µM, […]",10.31%
COC(=O)c1ccc(OC)c(OC23CCCN(CC2)C3)c1 (stereo not drawn),Percent Effect,"30.3 µM, […]",-2.222%
COc1ccc(SCC2CNc3nc4ccccc4c(=O)n32)cc1 (stereo not drawn),Percent Effect,"30.3 µM, […]",24.33%
O=C(NCCNc1ccc(C(F)(F)F)cn1)c1ccc(F)cc1Cl,Percent Effect,30 µM,35.81%
Cc1nccn1CCC1CCCCN1Cc1ccc(O)cc1Cl (stereo not drawn),Percent Effect,"30.3 µM, […]",62.65%
Cc1cc2c(cc1CN1CCCCC1CCn1ccnc1C)OCO2 (stereo not drawn),Percent Effect,"30.3 µM, […]",16.68%
Cc1nccn1CCC1CCCCN1Cc1ccncc1 (stereo not drawn),Percent Effect,"30 µM, 30.03 µM",14.55%
COc1ccccc1CCN1CCCC(CN(C)Cc2ccc(C)o2)C1 (stereo not drawn),Percent Effect,"30.3 µM, […]",51.06%
COc1ccc(CCN2CCCC(CN(C)Cc3ccc(C)o3)C2)cc1 (stereo not drawn),Percent Effect,"30 µM, 30.03 µM",48.36%
COc1ccccc1CCN1CCCC(CN(C)Cc2c[nH]c(C)n2)C1 (stereo not drawn),Percent Effect,"30.3 µM, […]",23.77%
CN(C)S(=O)(=O)N1CCC(Oc2ccc(C#N)cc2)CC1,Percent Effect,"30 µM, 30.03 µM",23.32%
CN(C)CCNC(=O)CCn1ncc2c(Cl)cccc21,Percent Effect,"30.3 µM, […]",55.96%
COCCNC(=O)CCn1ncc2c(Cl)cccc21,Percent Effect,"30.3 µM, […]",-81.24%
CN(C)C(=O)CNC(=O)CCn1ncc2c(Cl)cccc21,Percent Effect,"30 µM, 30.03 µM",13.94%
CCN(CC)CC(=O)NCc1cccnc1-n1cnc2ccccc21,Percent Effect,"30.3 µM, […]",12.53%
Cc1nc(CNc2ccc(C(=O)NCc3ccco3)cc2C)no1,Percent Effect,"30.3 µM, […]",3.169%
COc1cc(N2CC[C@H](O)[C@@H]2Cc2ccccc2)ncn1,Percent Effect,"30.3 µM, […]",33.09%
COc1cc(N2CC[C@H](O)[C@@H]2Cc2cccnc2)ncn1,Percent Effect,"30.3 µM, […]",5.968%
COc1cc(N2CC[C@@H](O)[C@@H]2Cc2ccccc2)ncn1,Percent Effect,"30.3 µM, […]",51.86%
Cc1cc(C(=O)N2CC[C@@]3(C[C@@H](NS(C)(=O)=O)CCO3)C2)no1,Percent Effect,"30.3 µM, […]",13.02%
O=C(CCn1cncn1)NCCOc1cccc(Cl)c1,Percent Effect,"30.3 µM, […]",-12.3%
Cc1c(C(C)NC2CCN(C(C)C)CC2)cnn1-c1ccc(F)cc1F (stereo not drawn),Percent Effect,"30.3 µM, […]",61.65%
Cc1c(C(C)NC2CCCC2)cnn1-c1ccc(F)cc1F (stereo not drawn),Percent Effect,"30.3 µM, […]",6.771%
CC(=O)N1CCC(NC(C)c2cnn(-c3ccc(F)cc3F)c2C)CC1 (stereo not drawn),Percent Effect,"30.3 µM, […]",3.786%
CCN(CCOC)C(=O)c1ccc2c(c1)nc(N1CC[C@H](O)C1)n2C,Percent Effect,"30.3 µM, […]",20.98%
